Results on 14 compounds are retold here after PubChem BioAssay.

As usually defined, the inhibition is the relative decrease from the control value, in per cent.

A short description of test [1]: inhibitors of TNFa-induced NFkB p65 translocation, primary screen, imaging, HUVEC, MLSMR starter and 10KST1 sets (AID 438;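 active = inhibition above 20% together with a positive visual image hit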;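 note: compound added about 3h40 before a 20 min TNFalpha stimulation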;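 for inhibition: signal is the nuclear over cytoplasmic p65 intensity ratio per well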). As to conditions: HUVEC TNFa-induced p65 nuclear translocation; cell count: measured here: nuclei count (cytotoxicity indicator), at 2.08 µM; inhibition: at 2 µM, stronger effect = higher value, 0% TNFa-plus-vehicle, 100% no-TNFa wells.
Test [2] can be described thus: inhibitors of mutant huntingtin aggregation, primary screen, imaging, exon1htt(103Q)mCFP cells, high-content imaging (AID 483;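 active = visual image review flags a hit and inhibition of aggregation exceeds 20%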;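 note: compound exposure lasted 3 days before fixation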;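 for nuclei count: percent of the per-plate median nuclei count of sample wells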). As to conditions: exon1htt(103Q)mCFP cell line, aggregate imaging, at 2 µM; inhibition of aggregation: stronger effect = higher value; nuclei count: measured here: cell count, toxicity.
Test [3] in a line: inhibitors of E-selectin induction by TNFa, primary screen, imaging, HUVEC, immunofluorescence, MLSMR starter and 10KST1 sets (AID 487).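 For inhibition: signal is fraction of cell area covered by stained E-selectin grains.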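 For nuclei count: 100% = median nuclei count of all wells on the same plate.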 The conditions noted are these: HUVEC TNFalpha-induced E-selectin immunofluorescence imaging, at 2 µM; inhibition: stronger effect = higher value; nuclei count: measured here: cell number, toxicity.
The target in test [4] is Voltage-gated potassium channel subunit beta-2 (Rattus norvegicus) (UniProt P62483). The test can be described thus: KvBeta enzyme negative modulators, primary screen, biochemical, NADPH fluorescence (AID 622;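 active = fluorescence slope higher than the sample average by over 3 SD, cut at about -0.22 in these data, passing the limit was not always enough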;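 note: slope of raw intensity against log time taken from 70 to 1610 s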). The conditions noted are these: recombinant KvBeta, 4-cyanobenzaldehyde reduction, at 10 µM, stronger effect = higher value.
Chain of Voltage-gated potassium channel subunit beta-2 (Rattus norvegicus) (P62483 whole entry, looked up): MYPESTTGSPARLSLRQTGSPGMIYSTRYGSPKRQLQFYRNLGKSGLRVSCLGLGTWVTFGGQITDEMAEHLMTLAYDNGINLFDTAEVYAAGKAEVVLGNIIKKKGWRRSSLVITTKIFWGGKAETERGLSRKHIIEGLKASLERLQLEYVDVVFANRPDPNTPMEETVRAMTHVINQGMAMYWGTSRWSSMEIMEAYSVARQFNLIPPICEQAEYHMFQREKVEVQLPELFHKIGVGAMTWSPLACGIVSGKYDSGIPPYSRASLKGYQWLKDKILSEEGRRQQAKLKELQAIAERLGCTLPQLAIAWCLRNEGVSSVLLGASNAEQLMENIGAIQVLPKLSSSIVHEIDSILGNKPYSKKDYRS
For test [5] the target is unchanged. The test can be described thus: KvBeta positive modulators, primary screen, biochemical, NADPH fluorescence (AID 623;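 active = NADPH fluorescence slope more negative than the mean of all samples by about 3 SD, 99.7% confidence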;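 note: fluorescence intensity change per second fitted from 20 to 320 s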). As to conditions: Recombinant KvBeta, NADPH fluorescence decrease slope, 10 min; at 10 µM; stronger effect = lower value.
The target in test [6] is Alpha-2C adrenergic receptor (Homo sapiens) (UniProt P18825). The test can be described thus: modulators of alpha2C/GIRK thallium flux, primary screen, cell-based, HEK293 alpha2C/GIRK1/2 (AID 624;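 active = fluorescence slope after compound addition differing from the mean of all screened samples at 99.7% confidence, in either direction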;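 note: slope of fluorescence ratio to pre-addition baseline per second over 15 to 24 s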). As to conditions: thallium flux BTC fluorescence, at 10 µM, actives lie on both sides.
Chain of Alpha-2C adrenergic receptor (Homo sapiens) (P18825 whole entry, looked up): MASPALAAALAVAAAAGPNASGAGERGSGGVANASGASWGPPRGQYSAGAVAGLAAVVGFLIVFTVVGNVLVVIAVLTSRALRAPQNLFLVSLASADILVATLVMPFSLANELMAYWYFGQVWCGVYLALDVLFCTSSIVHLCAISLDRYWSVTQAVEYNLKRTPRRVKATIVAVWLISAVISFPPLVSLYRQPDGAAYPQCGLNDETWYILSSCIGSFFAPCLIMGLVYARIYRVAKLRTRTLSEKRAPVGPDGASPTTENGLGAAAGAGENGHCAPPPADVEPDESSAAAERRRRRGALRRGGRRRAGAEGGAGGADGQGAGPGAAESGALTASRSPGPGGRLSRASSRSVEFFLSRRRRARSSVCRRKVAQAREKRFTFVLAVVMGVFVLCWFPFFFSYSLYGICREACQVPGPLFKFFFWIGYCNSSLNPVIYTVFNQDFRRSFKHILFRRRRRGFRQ
A short description of test [7]: inhibitors of Sendai virus-induced IRF3 signaling, primary screen, TLR/RLR signaling modifier project, cell-based, Sendai virus stimulus, luciferase, 10K MLSCN set (AID 602276;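 active = inhibition at or above 50% at 10 µM; inactive = inhibition below 50%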;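 note: firefly luciferase from ISG56 promoter only with Renilla not read in this screen; 0% = Sendai virus plus DMSO and 100% = medium plus DMSO without virus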). The conditions noted are these: HEK293 RL24 IRF3 luciferase reporter, at 10 µM, stronger effect = higher value. (A reporter such as luciferase makes a cellular process visible.)
Test [8] is described as follows: inhibitors of poly I:C-induced TLR3 signaling, primary screen, cell-based, poly I:C stimulus, luciferase, 10K MLSCN set (AID 602277;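 active = inhibition of the reporter signal at or above 50%; inactive = inhibition below 50%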). As to conditions: HEK293-TLR3 RL24 IRF3 luciferase reporter, at 10 µM, stronger effect = higher value.

Activity calls are given as the source filed them.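 Rule for the calls, unless noted: active = visually confirmed hit in the image check and inhibition above 20%; inconclusive = visually confirmed hit but inhibition not above 20%; inactive = no visual hit in the image check.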

Turning to `Nc1cc(CN2C(=O)c3ccccc3C2=O)cc(Cl)c1O`, in test [1], the cell count came to 451. For the same compound, the inhibition in test [1] is -1.8% (inactive); in test [3], -74.6% (inactive); in test [7], 12.8% (inactive); in test [8], 36.4% (inactive). In addition, in test [2], the inhibition of aggregation is 14.9% (inactive). Also, the nuclei count in test [2] is 100%; in test [3] it was 159%. For the same compound, the fluorescence slope in test [4] is -0.401 (inactive). In test [5], the NADPH fluorescence slope was -5.2e-05 (inactive). Besides, in test [6], the slope is 0.00582 (inactive).

Turning to `COCCNC(=O)C(c1ccc(O)cc1)N(Cc1ccco1)C(=O)CCC(=O)Nc1nccs1` (centres undefined), the cell count in test [1] amounted to 474. Also, the inhibition was 6.7% (inactive) in test [1], -52.2% (inactive) in test [3], -12.6% (inactive) in test [7] and 14.7% (inactive) in test [8]. Also, the inhibition of aggregation in test [2] is 0.1% (inactive). In addition, the nuclei count worked out at 102% in test [2] and 116% in test [3]. In addition, the fluorescence slope in test [4] is -0.499 (inactive). The NADPH fluorescence slope in test [5] is 4.7e-06 (inactive). Also, the slope in test [6] is 0.0061 (inactive).

On to `Nc1nc(-c2ccc(Br)s2)c(Br)s1`, for which, in test [1], the cell count came to 579. The inhibition in test [1] is -10.7% (inactive); in test [3] it was 18.6% (inactive); in test [7] it was 1.12% (inactive); in test [8] it was 2.3% (inactive). The inhibition of aggregation in test [2] was 5.7% (inactive). The nuclei count in test [2] came to 102%; in test [3], 98%. Besides, in test [4], the fluorescence slope is -0.507 (inactive). Besides, the NADPH fluorescence slope in test [5] was 2.9e-05 (inactive). Moreover, the slope in test [6] was 0.00465 (inactive).

Turning to `Cc1cc(C)n2cc(CSc3nnnn3-c3ccc(Cl)cc3)nc2n1`, in test [1], the cell count came out at 446. The inhibition in test [1] was 2.4% (inactive); in test [3], 15.8% (inactive); in test [7], 19.2% (inactive); in test [8] it was 16.6% (inactive). In test [2], the inhibition of aggregation was -22.5% (inactive). Besides, the nuclei count worked out at 99.6% in test [2] and 91.8% in test [3]. Also, the fluorescence slope in test [4] is -0.517 (inactive). For the same compound, the NADPH fluorescence slope in test [5] is -3.7e-05 (inactive). In addition, the slope in test [6] was 0.00492 (inactive).

Regarding `CCOCCCNC(=O)C(c1ccc(C)cc1)N(Cc1ccc2c(c1)OCO2)C(=O)c1cnccn1` (centres undefined), the cell count in test [1] came out at 275. The inhibition in test [1] is 13.1% (inactive); in test [3], -40.9% (inactive); in test [7] it was 9.6% (inactive); in test [8] it was 17% (inactive). Moreover, the inhibition of aggregation in test [2] is 16.3% (inactive). The nuclei count in test [2] worked out at 102%; in test [3], 107%. Moreover, in test [4], the fluorescence slope was -0.471 (inactive). For the same compound, the NADPH fluorescence slope in test [5] was 4.1e-05 (inactive). In addition, in test [6], the slope was 0.00515 (inactive).

For `Cc1ccc(-c2ccc(SCC(=O)Nc3nonc3C)nn2)cc1`, in test [1], the cell count came out at 413. Further, the inhibition in test [1] is 2.2% (inactive); in test [3], -24.8% (inactive); in test [7] it was 9.6% (inactive); in test [8], 15.8% (inactive). Moreover, the inhibition of aggregation in test [2] was -2% (inactive). Moreover, the nuclei count in test [2] was 103%; in test [3] it was 108%. Besides, the fluorescence slope in test [4] was -0.283 (inactive). Moreover, in test [5], the NADPH fluorescence slope was -5.6e-05 (inactive). In addition, the slope in test [6] is 0.00591 (inactive).

As for `C=CCn1c(COc2ccc(Cl)cc2)nnc1SCC(=O)N1CC(=O)Nc2ccccc21`, the cell count in test [1] worked out at 315. Moreover, the inhibition in test [1] was 1.9% (inactive); in test [3] it was -6.5% (inactive); in test [7], 3.41% (inactive); in test [8] it was 4.64% (inactive). In test [2], the inhibition of aggregation is -0.9% (inactive). Further, the results for the nuclei count in test [2] and in test [3] were 104% and 110%, respectively. Besides, in test [4], the fluorescence slope is -0.425 (inactive). For the same compound, the NADPH fluorescence slope in test [5] was -2.1e-05 (inactive). Besides, the slope in test [6] is 0.00537 (inactive).

On to `O=C(NCc1ccccc1)c1ccc(OC2CSC2)cc1`, for which, in test [1], the cell count was found to be 655. In addition, the inhibition was -30.1% (inactive) in test [1], -45.7% (inactive) in test [3], -8.59% (inactive) in test [7] and -14.1% (inactive) in test [8]. The inhibition of aggregation in test [2] is 9.3% (inactive). Further, the nuclei count in test [2] worked out at 97.9%; in test [3], 108%. Also, the fluorescence slope in test [4] was -0.486 (inactive). Further, the NADPH fluorescence slope in test [5] was -4.6e-05 (inactive). Moreover, the slope in test [6] is 0.00606 (inactive).

With `CCN(CC)C(=O)C1CCCN(Cc2ccc(N(C)C)cc2)C1` (centres undefined), the cell count in test [1] stood at 376. In addition, the inhibition in test [1] is 0% (inactive); in test [3], -48.8% (inactive); in test [7] it was 17.9% (inactive); in test [8] it was 26.8% (inactive). The inhibition of aggregation in test [2] was -25.6% (inactive). Further, the results for the nuclei count in test [2] and in test [3] were 99% and 124%, respectively. The fluorescence slope in test [4] is -0.462 (inactive). Also, the NADPH fluorescence slope in test [5] was 7.7e-05 (inactive). For the same compound, in test [6], the slope was 0.00605 (inactive).

In the case of `CCN(CC)CCN1C(=O)Cn2c(C)c(C)c3cccc1c32`, the cell count in test [1] was 426. For the same compound, the inhibition in test [1] was -6.7% (inactive); in test [3], -102% (inactive); in test [7], 15% (inactive); in test [8] it was 24.1% (inactive). In addition, in test [2], the inhibition of aggregation was 18.6% (inactive). Also, the results for the nuclei count in test [2] and in test [3] were 93.7% and 232%, respectively. Also, the fluorescence slope in test [4] is -0.434 (inactive). Also, the NADPH fluorescence slope in test [5] was -1.1e-05 (inactive). Moreover, in test [6], the slope is 0.00506 (inactive).

In the case of `COc1ccccc1CNC(=O)N[C@@H](Cc1ccccc1)C(=O)O`, in test [1], the cell count came out at 602. Besides, the inhibition was 0.9% (inactive) in test [1], 31.9% (inactive) in test [3], 12.8% (inactive) in test [7] and 22.6% (inactive) in test [8]. Further, the inhibition of aggregation in test [2] is -15.9% (inactive). Also, the nuclei count in test [2] came to 107%; in test [3], 99.5%. Also, the fluorescence slope in test [4] was -0.6 (inactive). Moreover, the NADPH fluorescence slope in test [5] was -5.1e-05 (inactive). Further, the slope in test [6] was 0.00621 (inactive).

With `Cc1cc(C)nc(SCC(=O)Nc2ncc3c(n2)CCCC3=O)n1`, the cell count in test [1] was determined as 188. Further, the inhibition in test [1] was -8.6% (inactive); in test [3], -9.1% (inactive); in test [7] it was 6.63% (inactive); in test [8], 11.4% (inactive). In test [2], the inhibition of aggregation was 10.1% (inactive). For the same compound, the nuclei count in test [2] stood at 98.6%; in test [3], 85.2%. The fluorescence slope in test [4] was -0.622 (inactive). Moreover, the NADPH fluorescence slope in test [5] was -1.1e-05 (inactive). For the same compound, the slope in test [6] was 0.00766 (inactive).

For the compound `C=CCn1c(SCC(=O)c2ccc(OC)cc2)nnc1C(C)NC(=O)c1cccs1` (centres undefined), the cell count in test [1] amounted to 661. The inhibition is -0.6% (inactive) in test [1], -44.6% (inactive) in test [3], 10.6% (inactive) in test [7] and 12.5% (inactive) in test [8]. Also, the inhibition of aggregation in test [2] is 1.5% (inactive). Besides, the results for the nuclei count in test [2] and in test [3] were 127% and 132%, respectively. Moreover, in test [4], the fluorescence slope is -0.349 (inactive). For the same compound, the NADPH fluorescence slope in test [5] was -4e-06 (inactive). Further, in test [6], the slope was 0.00302 (inactive).

On to `O=C(CCNS(=O)(=O)c1cccc2nsnc12)NCc1cccs1`, for which the cell count in test [1] was found to be 623. Further, the inhibition in test [1] is -21% (inactive); in test [3], -34.5% (inactive); in test [7], 17.1% (inactive); in test [8] it was 19% (inactive). For the same compound, the inhibition of aggregation in test [2] is -17.4% (inactive). Further, the nuclei count in test [2] was 101%; in test [3] it was 118%. For the same compound, the fluorescence slope in test [4] is -0.508 (inactive). Moreover, in test [5], the NADPH fluorescence slope was -0.000109 (inactive). Besides, the slope in test [6] is 0.00523 (inactive).
